Screen size: about 310,000 compounds; about 14,000 (4.5%) showed an effect of 50% or more. The effect is printed as a negative number. The list comes from a sample in which strong results are over-represented; it also holds similar structures and randomly drawn compounds.
target: human ether-à-go-go-related gene (hERG) potassium channel (human, UniProt Q12809); assay: primary screen, population patch clamp on CHO cells stably expressing hERG; higher = less effect of the substance
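Further: peak tail current of the secondary pulse compared with the same well before compound.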

Sequence of human ether-à-go-go-related gene (hERG) potassium channel (Q12809 whole entry, looked up): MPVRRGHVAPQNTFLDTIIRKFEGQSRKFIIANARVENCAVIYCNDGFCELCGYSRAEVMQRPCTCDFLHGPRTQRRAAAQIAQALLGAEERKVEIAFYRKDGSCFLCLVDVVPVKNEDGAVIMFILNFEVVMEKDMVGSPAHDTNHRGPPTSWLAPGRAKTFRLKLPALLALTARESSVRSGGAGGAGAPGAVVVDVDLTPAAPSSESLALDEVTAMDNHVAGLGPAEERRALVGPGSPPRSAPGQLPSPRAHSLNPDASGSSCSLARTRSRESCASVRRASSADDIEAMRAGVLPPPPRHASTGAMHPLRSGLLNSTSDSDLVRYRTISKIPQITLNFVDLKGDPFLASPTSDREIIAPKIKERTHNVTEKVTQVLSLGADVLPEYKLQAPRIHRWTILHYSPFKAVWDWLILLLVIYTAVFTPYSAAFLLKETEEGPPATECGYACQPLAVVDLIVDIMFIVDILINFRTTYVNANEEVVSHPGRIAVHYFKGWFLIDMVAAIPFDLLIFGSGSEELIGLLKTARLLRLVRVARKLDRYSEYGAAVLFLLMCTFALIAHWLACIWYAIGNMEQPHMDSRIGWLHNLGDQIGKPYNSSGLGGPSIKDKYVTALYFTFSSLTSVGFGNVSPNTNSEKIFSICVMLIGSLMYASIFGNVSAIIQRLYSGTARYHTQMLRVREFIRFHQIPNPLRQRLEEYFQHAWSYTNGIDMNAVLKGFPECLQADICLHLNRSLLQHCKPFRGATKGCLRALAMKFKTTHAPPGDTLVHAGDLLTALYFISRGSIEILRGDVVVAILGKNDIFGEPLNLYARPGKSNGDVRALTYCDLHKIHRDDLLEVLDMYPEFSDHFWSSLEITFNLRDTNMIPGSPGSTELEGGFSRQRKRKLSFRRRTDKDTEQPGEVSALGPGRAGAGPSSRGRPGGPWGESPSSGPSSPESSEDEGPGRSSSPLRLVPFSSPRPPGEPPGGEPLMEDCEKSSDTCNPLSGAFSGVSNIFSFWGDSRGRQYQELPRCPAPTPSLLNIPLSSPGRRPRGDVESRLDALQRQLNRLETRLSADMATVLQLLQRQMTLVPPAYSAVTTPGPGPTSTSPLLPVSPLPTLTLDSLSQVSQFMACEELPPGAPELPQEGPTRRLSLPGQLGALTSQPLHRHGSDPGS

Structure (SMILES) | hERG current change (%, negative = inhibition) at 10uM [%]
CCn1cc(CN2CCC(C(=O)Nc3cccc(-c4cccc(F)c4)c3)CC2)cn1 | -66.4
CCc1ccc(OCCSc2nc3ccccc3n2CC(=O)O)cc1 | 3.37
COC(=O)c1cc(S(=O)(=O)N2CCN(c3ccccc3)CC2)c[nH]1 | 7.6
O=C(Nc1ccc2c(c1)OCO2)C(c1ccccc1)N1CCN(C(=O)c2ccco2)CC1 (stereo not shown) | -33.2
CCN1CCN(Cc2cc(OC)c(OC)cc2[N+](=O)[O-])CC1 | 8.59
CCOC(=O)Cc1csc(NC(=O)Cc2ccccc2)n1 | 1.37
COc1ccc(-c2nc(CN3CCN(c4cc(C)nc(C)c4)CC3)c(C)o2)c2ccccc12 | -73.6
COc1cccc(CC2(CO)CCCN(Cc3ccccc3Cl)C2)c1 (stereo not shown) | -31.2
O=C(CSc1ccc2nnc(-c3cccnc3)n2n1)Nc1ccc(F)cc1 | -31.5
O=C(Cc1ccccc1)NCCc1cnc[nH]1 | 17.4
Cc1ccc(Nc2nc(N)nc(CN3CCCCCC3)n2)cc1 | -72.1
COc1ccc(NC(=O)CNS(=O)(=O)c2ccc(Cl)cc2)cc1 | 3.79
CCCC(C)NCC(=O)Nc1ccccc1-c1ccccc1.O=C(O)C(=O)O (stereo not shown) | -21.5
CCOC(=O)N1CCN(C(=O)c2ccccc2N(Cc2ccccc2)S(=O)(=O)c2ccc(OC)cc2)CC1 | -26.3
O=C(NC12CC3CC(CC(C3)C1)C2)C12CC3CC(C1)CC(n1cnc(Cl)n1)(C3)C2 | 2.42
COC(CNC(=O)c1ccc2c(c1)ncn2-c1cc(C)cc(C)c1)OC | -22.5
CCN(CC(=O)NCc1ccc(Cl)cc1)C(=O)c1cnc(Cl)c(Cl)c1 | 5.29
COc1cccc(-n2nnc(S(=O)(=O)c3ccc(C)cc3)c2N)c1 | 10.5
COc1ccc(Cl)cc1N1C(=O)C2CCCN2C1c1ccccc1F (stereo not shown) | -0.486
Cc1cc(S(=O)(=O)NC(C)C)ccc1OCC(=O)N1CCN(Cc2ccc3c(c2)OCO3)CC1 | -27.6
CC(C)C(=O)c1cn(Cc2ccccc2C#N)c2ccccc12 | -10.8
CCN1CCCC1CNC(=O)CN1C(=O)COc2ccc(C)cc21 (stereo not shown) | -12.4
c1ccc(Cn2cc(CN3CCCCO3)c(-c3ccc4c(c3)OCO4)n2)cc1 | -1.3

Structure (SMILES) | hERG current change (%, negative = inhibition) at 10uM [%]
O=C(COc1ccccc1)Nc1ccc(CN2CCCCC2)cc1 | -26.9
CC1=NN(C(=O)c2cccc(Cn3nc(C)c([N+](=O)[O-])c3C)c2)C(O)(C(F)(F)F)C1 (stereo not shown) | 0.484
COc1ccc(OCC(=O)Nc2ccc3c(c2)OCO3)cc1 | -0.489
CCOc1cc(C=C2C(=O)NC(=O)NC2=O)ccc1OCC(=O)N1CCOCC1 | 7.28
Cc1c2cnn(CC(=O)NCCCN3CC(C)CC(C)C3)c(=O)c2c(C)n1Cc1ccc(Cl)cc1 (stereo not shown) | -52.6
O=C(Nc1ccc(-c2csnn2)cc1)C(Cl)(Cl)Cl | 17.5
CN1CCN(C(=O)c2ccccc2-c2nc(-c3ccc(Cl)cc3)no2)CC1 | -65.6
Cc1csc(=O)n1CC(=O)OCc1nnc(-c2ccc(Cl)cc2)o1 | -2.32
CCc1cc2ccccc2nc1Cl | 6.29
COc1ccc(NC(=O)c2ccc3c(c2)OCCO3)cc1OC | 9.47
O=C1CC(=O)Nc2cc(S(=O)(=O)N3CCN(c4ccc([N+](=O)[O-])cc4)CC3)ccc2N1 | -66.8
Cc1ccc(-c2nnn(CC(=O)N(c3ccccc3F)C(CC(C)C)C(=O)NCC3CCCO3)n2)cc1 (stereo not shown) | -13
CN1CCN(c2ccccc2NC(=O)COc2ccc(C3CCCCC3)cc2)CC1 | 16.8
COc1ccc(/C=N/N2CCN(c3ccccc3OC)CC2)cc1OC | -19.7
CCN1C(=O)N[C@@H](c2cccc(C(F)(F)F)c2)[C@@H](C(=O)OC)[C@H]1C | -19
CCc1ccccc1NC(=O)CN1CCN(C(=O)COc2ccccc2C#N)CC1 | -34.6
CC(C)(/C=N/O)N(O)C=C1C=CC(=O)C=C1 | 5.81
COc1ccccc1C(=O)Nc1c(C(=O)N2CCN(C)CC2)oc2ccccc12 | -45.2
COc1ccc(Nc2nc(N)nc(CN(C)C3CCCCC3)n2)cc1 | -57.5
Cc1nn(-c2ccccc2)c(Cl)c1/C=N\NC(=O)c1cnccn1 | -5
O=C(Nc1ccccc1N1CCCC1)c1ccc2c(c1)OCO2 | -3.23
COc1cccc(-c2nn(-c3ccc(C)cc3)cc2C(=O)N(C)CC(=O)Nc2cccc(F)c2)c1 | 0.34
CCN(CC(=O)NCc1ccc(Cl)cc1)C(=O)c1ccc(S(=O)(=O)NCc2ccco2)cc1 | -54.9

Structure (SMILES) | hERG current change (%, negative = inhibition) at 10uM [%]
COc1ccc(CCNCc2cc3ccc(C)cc3[nH]c2=O)cc1OC | -73.6
O=C(NCc1ccco1)c1cccc(S(=O)(=O)N2CCOCC2)c1 | -4.97
CC1CCN(C2CC(=O)N(c3ccccc3)C2=O)CC1 (stereo not shown) | 8.4
O=C(COc1ccccc1)Nc1cc2c3c(c1)CC(=O)N3CCC2 | -36
CCN(CC)CCCNC(=O)c1cc(Nc2ccc(OC)cc2)nc2ccccc12 | -53.8
Cc1ccccc1NC(=O)COc1ccc(Br)cc1CNCCCO.Cl | -15.6
Cc1cc(C(=O)N2CCCC(C(=O)c3cc(F)ccc3F)C2)c(C)o1 (stereo not shown) | -4.31
Cc1ccc(SCCOCCN2CCc3ccccc3C2)cc1 | -60.5
O=C(O)c1ccc(-[n+]2c(-c3ccccc3)cc(-c3ccccc3)cc2-c2ccccc2)cc1.[O-][Cl+3]([O-])([O-])[O-] | 14.8
COc1ccc(S(=O)(=O)N2CCN(CCC(=O)Nc3ccccc3F)CC2)cc1 | -0.0172
CCC1CCc2sc(C(=O)NCC(c3ccccc3OC)N3CCCC3)cc2C1 (stereo not shown) | -63.6
COCCNC(=O)C1CC2Cn3c(nc4cc(C)c(C)cc43)C2N1C (stereo not shown) | 8.23
CCn1c(SCC(=O)N/N=C/c2ccccc2OCC(=O)O)nnc1-c1ccccc1 | 5.58
O=C(c1ccc(F)cc1F)N1CCN(c2ccccn2)CC1 | 0.804
O=c1[nH]cnc2c1cnn2Cc1ccccc1Cl | 11.7
Cc1sc(NC(=O)c2sc3nc4c(C)cccc4cc3c2N)c(C#N)c1C | 8.29
CC(=O)c1ccc(OCC(O)CN2CCN(CCN3C(=O)c4cccc5cccc(c45)C3=O)CC2)cc1.Cl (stereo not shown) | -34.1
COc1ccc(S(=O)(=O)NCC(c2ccc(C)cc2)N2CCN(C)CC2)cc1 (stereo not shown) | -51.9
O=C(c1ccco1)N1CCN(CC(O)COc2ccc(Br)cc2)CC1 (stereo not shown) | -72.6
CCOCCOC(=O)C1=C(C)NC(=O)NC1c1cc2c(cc1Br)OCO2 (stereo not shown) | -30.5
CCCOc1ccc(-c2nc(N3CCN(CC)CC3)c3ccccc3n2)cc1 | -17.3
CCCn1cc(CN2CCC(n3nccc3NC(=O)c3ccc4c(c3)OCO4)CC2)c(C)n1 | -5.62
O=C(CN1CCOCC1)Nc1ccccc1Sc1ccc(Cl)cc1 | -44.1

Structure (SMILES) | hERG current change (%, negative = inhibition) at 10uM [%]
CCC(C)(C)n1nnnc1C(c1ccc(OC)c(OC)c1)N1CCN(c2ccc(F)cc2)CC1.Cl (stereo not shown) | -72.9
COc1cccc(CNCCc2ccc3c(c2)OCO3)c1OC.O=C(O)C(=O)O | -15.5
O=C(COc1ccccc1)N1CCN(c2nnc(-c3ccccc3)c3ccccc23)CC1 | -65.3
COc1ccc(Cn2c(N)c(C#N)c3nc4ccccc4nc32)cc1 | 11.2
COc1ccc(C(=O)N2CCN(Cc3ccccc3)CC2)cc1[N+](=O)[O-] | -52
O=S(=O)(Nc1cccc2c1CCCC2)c1ccc(Cl)cc1 | -9.87
COc1ccccc1-n1c(SCC(=O)NC2CCS(=O)(=O)C2)nc2ccccc2c1=O (stereo not shown) | -3.39
Cc1ccc(C)c(N2CCN(S(=O)(=O)c3ccc4c(c3)C(C)(C)C(=O)N4C)CC2)c1 | 3.88
CCOC(=O)N1CCN(C(=O)c2ccc(Cl)c(NC(=O)c3cccs3)c2)CC1 | -54.7
O=C(COCc1cc(-c2ccc3c(c2)OCO3)on1)N1CCCCC1 | 4.66
COCCCn1c(SCC(=O)N2CCOCC2)nc2ccccc2c1=O | -5.65
CCc1nnc(NS(=O)(=O)c2ccc(N=Cc3c(C)[nH]n(-c4cccc(Cl)c4)c3=O)cc2)s1 | 10.4
Cc1nc2c(-c3ccc(F)cc3)c(C)nn2c(C)c1CCC(=O)N1CCC2(CC1)OCCO2 | -67.8
O=C(Nc1ccc(Oc2ccccc2)nc1)C1CCN(Cc2ccco2)CC1 | -30.8
CC(C)C1Oc2ccccc2N(CC(=O)N(Cc2ccccn2)C2CC2)C1=O (stereo not shown) | -13.6
CC(Sc1nnc2ccccn12)C(=O)NCc1ccc2c(c1)OCO2 (stereo not shown) | 4.95
CCOC(=O)C1(CCc2ccccc2)CCN(C(=O)c2cccc(C)n2)CC1 | -11.4
COc1ccc(NC(=O)C(=O)N/N=C\c2ccc(CNC(=O)C(=O)Nc3ccc(C)c(C)c3)o2)c(OC)c1 | 9.12
CCOc1ccc(-n2c(-c3ccccc3)c[n+]3c2CCCCC3)cc1.[Br-] | -67
COc1ccc(N=C2C(=O)N3c4c(cccc42)C(C)=CC3(C)C)cc1 | 9
CCOc1ccc(CC2NCCc3cc(OCC)c(OCC)cc32)cc1OCC (stereo not shown) | -13.3
COCCn1c(=N)c(S(=O)(=O)c2ccc(F)cc2)cc2c(=O)n3ccccc3nc21 | -25.5

Source: PMC4336329 (PLoS ONE, 2015)
